Source: PubChem BioAssay (National Center for Advancing Translational Sciences (NCATS))
A selection: hits, their analogues and other compounds. The true share with any hit is near 2.4%.
D2 ag-1 – human D2 receptor agonism in beta-arrestin assay; P14416; DiscoveRx PathHunter D2 beta-arrestin, luminescence, 90 min; 100% = 57 uM dopamine signal; activation, % (no concentration beside the values); actives 0.084% (n = 360,000); AID 624465; in the data active = activation above about 40%; inconclusive = between about 15% and that limit
Target sequence (P14416 whole entry, looked up): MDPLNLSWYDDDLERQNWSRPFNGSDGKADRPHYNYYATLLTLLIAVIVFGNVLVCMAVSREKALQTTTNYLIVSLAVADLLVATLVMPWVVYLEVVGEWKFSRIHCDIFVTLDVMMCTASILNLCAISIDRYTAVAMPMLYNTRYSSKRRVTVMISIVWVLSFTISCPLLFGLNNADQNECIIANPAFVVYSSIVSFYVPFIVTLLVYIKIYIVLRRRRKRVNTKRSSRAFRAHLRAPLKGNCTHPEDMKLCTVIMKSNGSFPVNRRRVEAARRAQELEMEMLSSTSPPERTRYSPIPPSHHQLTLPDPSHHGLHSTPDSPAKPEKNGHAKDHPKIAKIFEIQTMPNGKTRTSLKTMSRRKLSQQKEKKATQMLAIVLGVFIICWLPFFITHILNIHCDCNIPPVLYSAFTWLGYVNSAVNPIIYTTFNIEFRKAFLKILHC
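DiscoveRx PathHunter D2 beta-arrestin cells (2,100/well) attached overnight, then compound-stimulated 90 min at 37 C in HBSS/10 mM HEPES/0.1% Tween-20 buffer; beta-galactosidase complementation read by luminescence after 1 h at ambient temperature. Dopamine 57 uM final (EC100) as control.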
D2 PAM-1 – potentiates the human D2 dopamine receptor allosterically | actives 0.23% (n = 360,000) | DiscoveRx D2 beta-arrestin cells, luminescence, 90 min; 100% = 57 uM dopamine signal | AID 624464 | potentiation, % (no concentration beside the values) | P14416; in the data active = potentiation above about 50%; inconclusive = mostly about 30% to 49%
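PathHunter beta-arrestin assay in DiscoveRx D2 cells. Compounds were added with an EC20 of dopamine (50 nM final) for 90 min at 37 deg C. Luminescence was read 1 h after detection reagent, with 57 uM dopamine as the EC100 control.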
D2 ag-2 – activates the human D2 dopamine receptor; activation, % at 2 µM; HEK293 T-REx D2 cells, calcium flux agonist mode; actives 0.53% (n = 340,000);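 active = activation over 3 SD above normal in the single-dose calcium agonist read, cut at about 30% in these data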
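Agonism scored from kinetic calcium signal (1 read/sec, 180 s) following compound pin transfer, after a 10 s baseline. Cells: HEK293 Trex line expressing inducible D2 receptor coupled to calcium, dye-loaded after overnight culture at 30 C.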
D2 PAM-2 – positive allosteric modulators of human D2 dopamine receptor; HEK293 T-REx D2, calcium flux, EC20 dopamine potentiation; actives 0.34% (n = 340,000); potentiation, % at 10 µM; P14416;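 active = potentiation over 3 SD above the plate norm, cut at about 30% in these data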
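Cells plated with tetracycline inducer and held overnight at 30 C; calcium dye loaded 30–90 min at room temperature; baseline taken, compound added and read 180 s; EC20 dopamine then added and read 180 s.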
D2 antag – antagonizes the human D2 dopamine receptor | P14416 | HEK293 TREx D2 cells, calcium flux, dopamine EC80 | actives 2% (n = 340,000) | inhibition, % at 10 µM; in the data active = inhibition above about 30%; inactive = below that, where a call was filed
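Cells plated overnight at 30 C with tetracycline; no-wash calcium dye, 30–90 min RT; 10 s baseline; compound pinned; 180 s read; EC80 dopamine added; another 180 s read.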
D3 ag – confirmation of human D3 dopamine receptor agonists, beta-arrestin; shares compounds with D2 ag-2; DiscoveRx D3 beta-arrestin cells, luminescence, 90 min; Potency, µM (titrated, usually from 76.9 µM), most hits filed as activators; actives 4% (n = 2,300); note: nearly all actives have a fitted effect of over 70% in size
D2 ag-3 – activates human D2 dopamine receptor in D3 counterscreen; shares compounds with D2 ag-2; DiscoveRx PathHunter D2 beta-arrestin, luminescence, 90 min; response scale: percent relative to full dopamine signal; Potency, µM (series often up to 76.9 µM), hits mostly activators; actives 5.9% (n = 2,300); AID 720507; note: nearly all actives have a fitted effect of over 70% in size
Of the large screens only hits and unclear results are named; the others gave an inactive call (follow-up assays come after a bar, where shown). Unless noted, calls come from the whole dose curve; as a rule, active = well fitted activation curve with a large enough effect; inconclusive = small, poorly fitted or top-dose-only effect; inactive = flat fitted curve, though single readings scatter.

COc1ccc(CN2CCN(C(=O)c3ccco3)CC2)cc1	D2 ag-1 77.4, D2 PAM-1 65.2, D2 ag-2 86.6, D2 antag 87.3 | D3 ag inconclusive | D2 ag-3 10µM
COc1cccc(OC)c1OCCCCN1CCCC1	none
Cc1ccc(C2C(=O)N(C3CCCCCC3)CC(=O)N2C(C)C)cc1 (stereo not given)	none (no result: D2 ag-1, D2 PAM-1, D2 antag)
CCOc1ccccc1NC(=O)CSc1cc(=O)n(CC)c2ccccc12	none (no result: D2 ag-1, D2 PAM-1, D2 antag)
Cc1cc(C)cc(NC(=O)Cn2nnc(-c3ccccc3F)n2)c1	none (no result: D2 ag-1, D2 PAM-1, D2 antag)
OCC(O)CN1CCN(c2ccccc2)CC1 (stereo not given)	D2 ag-2 82.2, D2 antag 58.9 | D3 ag inactive | D2 ag-3 inactive
Cc1ccccc1NC(=O)COc1coc(CN2CCN(Cc3ccccc3)CC2)cc1=O	D2 ag-2 74 | D3 ag inactive | D2 ag-3 inactive
OC(c1cc(-c2ccc(C(F)(F)F)cc2)nc(C(F)(F)F)c1)C1CCCCN1 (stereo not given)	D2 ag-1 inconclusive | D3 ag inconclusive | D2 ag-3 inconclusive
CC(C)(C)NC(=O)Cn1cc(S(=O)(=O)Cc2ccccc2Cl)c2ccccc21	none (no result: D2 ag-1, D2 PAM-1, D2 antag)
CC(OC(=O)/C=C/c1cccs1)C(=O)NC1CCCCC1C (stereo not given)	none
CCOC(=O)C1CCN(CC(O)COc2ccc(C(C)=O)cc2)CC1 (stereo not given)	D2 ag-2 41.0, D2 antag 30.8 | D3 ag inactive | D2 ag-3 inactive
COc1cccc(C(C)NC(=O)Nc2ccccc2Cl)c1 (stereo not given)	none | D3 ag inactive | D2 ag-3 inactive
COCCN(Cc1ccco1)C(=O)C1CCCN(c2ncnc3c2nc2n3CCCCC2)C1 (stereo not given)	none | D3 ag inactive | D2 ag-3 inactive
O=C(CN1CCN(c2ccccn2)CC1)Nc1cccc(S(=O)(=O)N2CCOCC2)c1	D2 ag-2 42.0 | D3 ag inactive | D2 ag-3 inconclusive
CN(C)/C=N/c1ncc(C(=O)c2ccc(Cl)cc2Cl)s1	none
Cc1ccc(S(=O)(=O)N2CCOCC2)cc1NC(=O)CNCc1ccccn1	D2 ag-1 inconclusive, D2 ag-2 51.6, D2 antag 32.7 | D3 ag 7.94µM | D2 ag-3 inconclusive
Cc1ccc(NC(=O)c2ccc(NCCCN3CCC(C)CC3)c([N+](=O)[O-])c2)cc1F	none | D3 ag inactive | D2 ag-3 inactive
CCCCOc1cccc(C(=O)Nc2cc(NC(=O)c3ccco3)ccc2OC)c1	none (no result: D2 ag-1, D2 PAM-1, D2 antag)
COCCSc1ccccc1C(=O)N1CCCC(C)C1 (stereo not given)	none
CCOc1ccc(NC(=O)CCN2CCN(c3ccccc3OC)CC2)cc1	D2 antag 61.5 | D3 ag inactive | D2 ag-3 inactive
CCOC(=O)c1c(NC(=O)C(C)Sc2cn(CCNC(=O)c3ccccc3OC)c3ccccc23)sc2c1CCC2 (stereo not given)	none (no result: D2 ag-1, D2 PAM-1, D2 antag)
COC(=O)c1cc(CN2CCN(c3ccccc3)CC2)ccc1O	none | D3 ag inactive | D2 ag-3 inactive
CCn1nnnc1SCC(=O)N1CCCCC1	none
Clc1ccc(CN2CCN(c3ccccc3)CC2)cn1	D2 ag-1 inconclusive, D2 ag-2 74.1, D2 antag 89.9 | D3 ag inconclusive | D2 ag-3 inconclusive
Cc1ccccc1Cn1c(=O)n(CC2CCC(C(=O)N3CCC(C)CC3)CC2)c(=O)c2sccc21 (stereo not given)	none (no result: D2 ag-1, D2 PAM-1, D2 PAM-2, D2 antag)
CCOc1ccc(-c2nc(CSCC(=O)NC3CCN(Cc4ccccc4)CC3)c(C)o2)cc1	none (no result: D2 ag-2, D2 PAM-2, D2 antag)
O=C1S/C(=C/c2ccc(N3CCOCC3)o2)C(=O)N1Cc1ccc(F)cc1	none
COc1ccc(S(=O)(=O)N(CC(=O)NCCSc2ccccc2)c2ccc(C)cc2)cc1	none (no result: D2 ag-1, D2 PAM-1, D2 antag)
CN1C/C(=C\c2ccc(N3CCOCC3)cc2)C(=O)/C(=C/c2ccc(N3CCOCC3)cc2)C1	none | D3 ag inactive | D2 ag-3 inactive
COc1ccc(CCN2CC(C(=O)N(C)CC(=O)Nc3ccc(Cl)c(C(F)(F)F)c3)CC2=O)cc1OC (stereo not given)	none | D3 ag inactive | D2 ag-3 inactive
Cc1ccc(NC(=O)[C@@H](c2ccccc2)N2Cc3ccccc3C2=O)cc1	none (no result: D2 ag-1, D2 PAM-1, D2 antag)
O=C1/C(=C/c2cccc(Cl)c2)SC(=S)N1CCC(=O)N1CCCCC1CCO (stereo not given)	none
CCN(CC)CCNC(=O)CSc1nc2nc(C)c(Cc3ccccc3)c(C)n2n1	none (no result: D2 ag-1, D2 PAM-1, D2 antag)
CCN1CCN(CCC(=O)Nc2cc(C)ccc2C)CC1	none
CC1Cc2ccccc2N1C(=O)COC(=O)c1ccco1 (stereo not given)	none (no result: D2 ag-2, D2 PAM-2, D2 antag)
CCOC(=O)c1ccc(Nc2nc3nonc3nc2Nc2cccc(C)c2C)cc1	none (no result: D2 ag-1, D2 PAM-1, D2 antag)
COC(=O)C1CCN(Cc2ccc(C)cc2)CC1	D2 ag-1 inconclusive, D2 ag-2 75.3, D2 antag 68.8 | D3 ag inactive | D2 ag-3 inconclusive
C/C(=N\NC(=O)C12CCC(C)(C(=O)O1)C2(C)C)c1ccccc1O (stereo not given)	D2 ag-1 inconclusive, D2 ag-2 83.3, D2 antag 82.5 | D3 ag inconclusive | D2 ag-3 inconclusive
CCN(CC)S(=O)(=O)c1cc(NC(=O)c2ccc(-n3cncn3)c([N+](=O)[O-])c2)ccc1C	D2 ag-2 57 | D3 ag inactive | D2 ag-3 inactive
COc1ccc(-c2cc(C(F)(F)F)nc(SCC(=O)NCc3ccc(OC)c(OC)c3)n2)cc1	none (no result: D2 ag-1, D2 PAM-1, D2 antag)
CN(C)S(=O)(=O)c1ccc(NC(=O)CN2CCN(c3ccccn3)CC2)cc1	D2 ag-1 inconclusive, D2 ag-2 65.0, D2 antag 30.2 | D3 ag 1.41µM | D2 ag-3 inconclusive
CCN(CC)C(=O)c1cccc(NC(=O)CCc2nc3sc4c(c3c(=O)[nH]2)CCCC4)c1	none | D3 ag inactive | D2 ag-3 inactive
Cn1ccc2ccc(C3=CC(=O)C[C@H](c4ccc(F)cc4)C3)cc21	none | D3 ag inactive | D2 ag-3 inactive
O=C(C1CCN(c2ncnc3c2nc2n3CCCCC2)CC1)N1CCN(c2ccccc2F)CC1	none | D3 ag inconclusive | D2 ag-3 inactive
CCc1ccccc1NC(=O)C1CCCN1S(=O)(=O)c1ccc(-c2ccc(=O)[nH]n2)s1 (stereo not given)	none | D3 ag inactive | D2 ag-3 inactive
CCCCCN1C(C(=O)c2ccccc2)=C(NC(=O)c2ccccc2Cl)c2ccccc2S1(=O)=O	none (no result: D2 ag-1, D2 PAM-1, D2 antag)
CC1CCN(C2CCN(S(=O)(=O)c3ccc(F)cc3)CC2)CC1	none
CN(Cc1ccc(Cl)cc1)C(=O)c1ccccc1SCC(=O)N1CCCC1	none (no result: D2 ag-2, D2 antag) | D3 ag inactive | D2 ag-3 inactive
